From PubChem BioAssay
ALOX12 inhib: 12-hLO (ALOX12) enzyme inhibition; 150,000 tested, 0.12% active; P18054; Potency, µM (highest dose often 57.1 µM), inactives show top-dose activity change, negative = inhibition, usual class: inhibitors; AID 1452; purified 12-hLO, xylenol orange hydroperoxide absorbance; note: potency is the fitted concentration of half-maximal effect; nearly all actives have a fitted effect of over 55% in size
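Purified human 12hLO (150 nM), preincubated 15 min with compound, then 40 uM arachidonic acid for 30 min, room temperature, Hepes pH 7.0 with 0.01% Triton X-100. Hydroperoxide detected by ferrous iron/xylenol orange; 573/405 nm absorbance ratio gives reaction progress.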
IMPase inh: cell-permeable inhibitors of inositol monophosphatase (IMPase); CHO-M1 cells, IP1 accumulation, HTRF TR-FRET ratio; 120,000 tested, under 10 active; inhibition (IP1 accumulation), % at 46.1 µM; AID 901; active = well fitted curve in the direction sought with a large enough effect in the signal ratio, not every such curve was filed as active; inconclusive = small, poorly fitted or top-dose-only effect, or a change in a side signal; inactive = no such curve, though single readings can be large or run the other way; the % refers to the signal ratio;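 note: cells stimulated with carbachol in lithium chloride buffer; plate controls were DMSO basal wells for no effect and reference inhibitor wells for full effect; higher means more IMPase inhibition seen as more IP1 and lower FRET ratio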
Target sequence (P97697 whole entry, looked up): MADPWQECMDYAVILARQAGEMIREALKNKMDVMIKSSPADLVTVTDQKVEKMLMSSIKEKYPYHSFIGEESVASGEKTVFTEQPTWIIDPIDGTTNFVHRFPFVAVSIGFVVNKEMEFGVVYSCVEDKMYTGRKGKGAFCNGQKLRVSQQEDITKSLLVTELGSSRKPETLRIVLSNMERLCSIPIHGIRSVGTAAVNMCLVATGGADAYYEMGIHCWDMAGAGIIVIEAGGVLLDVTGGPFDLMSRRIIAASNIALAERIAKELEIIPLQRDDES
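Elevated IP1 in lysates lowers TR-FRET signal (665/620 ratio and 620 channel reported). Cells were CHO-M1, given carbachol (50 uM as added) plus 50mM LiCl, pH 7.4, 30 min, 37C; compounds titrated up to 46 uM; AC50 by Hill equation.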
NPSR antagonist: blocks cAMP signaling of the human neuropeptide S receptor; CHO-NPSR cells, cAMP TR-FRET, antagonist mode; Potency, µM (titrated, usually from 38.3 µM), without a hit: at the highest dose activity change, negative = inhibition, hits mostly inhibitors; 220,000 tested, 1% active; AID 1461; note: potency is the fitted concentration of half-maximal effect; nearly all actives have a fitted effect of over 50% in size
ALDH1A1 inh: inhibitors of human aldehyde dehydrogenase 1A1; Purified ALDH1A1, NADH fluorescence, propionaldehyde substrate; Potency, µM (top dose mostly 75.3 µM), without a hit: top-dose activity, negative = inhibition, actives largely listed as inhibitors; 220,000 tested, 7.3% active; active = well fitted inhibition curve with a large enough effect, not every such curve was filed as active; inconclusive = small, poorly fitted or top-dose-only effect, or another doubt; inactive = no such curve, though single readings can be large or run the other way;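 note: potency is the fitted concentration of half-maximal effect; plate controls were no enzyme wells and a reference inhibitor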
HPGD inh: inhibitors of human 15-hydroxyprostaglandin dehydrogenase (HPGD); P15428; purified HPGD, NADH fluorescence kinetic, PGE2 substrate; Potency, µM, without a hit: at the top dose activity change, negative = inhibition, most hits filed as inhibitors; 150,000 tested, 4.3% active; AID 894; active = well fitted inhibition curve with a large enough effect, not every such curve was filed as active; inconclusive = small, poorly fitted or top-dose-only effect, or another doubt; inactive = no such curve, though single readings can be large or run the other way; note: potency is the fitted concentration of half-maximal effect
Target sequence (P15428 whole entry, looked up): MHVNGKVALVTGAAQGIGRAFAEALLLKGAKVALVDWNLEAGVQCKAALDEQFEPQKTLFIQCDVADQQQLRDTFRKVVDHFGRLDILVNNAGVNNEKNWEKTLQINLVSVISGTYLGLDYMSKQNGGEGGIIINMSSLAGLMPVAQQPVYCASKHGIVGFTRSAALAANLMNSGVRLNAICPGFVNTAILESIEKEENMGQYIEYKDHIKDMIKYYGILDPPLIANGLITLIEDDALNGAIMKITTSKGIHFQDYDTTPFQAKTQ
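NADH formation kinetics: reaction with 30 uM PGE2 and 1 mM NAD+ (final), 20 nM enzyme, Tris-HCl pH 8 with Tween 20, after 15 min compound preincubation at room temperature. Fluorescence change, last versus first of five reads.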
IMPase Li inh: cell-permeable IMPase inhibitors with lithium potentiation; 210,000 tested, 0.35% active; Potency, µM (series often up to 59.4 µM), inactives show at the highest dose activity, negative = IMPase inhibition, hits mostly inhibitors; CHO-M1 cells, IP1 TR-FRET (IP-One), carbachol + lithium;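 note: IP1 builds up when IMPase is blocked and the TR-FRET signal falls; potency is the fitted concentration of half-maximal effect; plate controls were basal vehicle for no effect and high inhibitor control for full effect; nearly all actives have a fitted effect of over 50% in size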
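Test compounds were applied to CHO-M1 cells previously cultured for 16–30 h at 2000 per well. A small lithium amount accompanied them; after 30 min at 37C, IP1 was quantified by TR-FRET.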
The depositor's hits bear a star; ? = inconclusive; . = not tested or not shown; [ ] = another dose, or the depositor's remark. Hits are enriched below; roughly 8.9% of the tested compounds scored in any of these assays. Unless noted, calls come from the whole dose curve; as a rule, active = well fitted curve in the direction sought with a large enough effect; inconclusive = small, poorly fitted or top-dose-only effect, or another doubt; inactive = no such curve, though single readings can be large; an effect the other way counts as inactive or inconclusive. Unless noted, % is set by controls: 0 for no effect and ±100 for the full control effect.

SMILES	ALOX12 inhib	IMPase inh	NPSR antagonist	ALDH1A1 inh	HPGD inh	IMPase Li inh
CCn1c(SCc2nc3ccccc3nc2C)nnc1-c1cccs1	-2%	2	-11%[46.1 µM]	0%	-7%	4%[38.3 µM]
CC(=O)c1cccc(NC(=O)Cn2nc(-c3ccc(Cl)cc3)ccc2=O)c1	.	.	1%	7.9µM*	.	-5%
COC(=O)c1ccc(C(=O)OC)c(NC(=O)COC(=O)c2ccccc2OC)c1	-1%	.	-25%	?	?	11µM*
CN(CCO)c1cc(N2CCCCC2)c2nonc2c1[N+](=O)[O-]	.	.	-10%	16µM*	.	-5%
Cc1cccc(NC(=O)c2ccc(N3CCOCC3)c([N+](=O)[O-])c2)n1	.	.	6%	?	.	5%
CCc1c(C)sc(NC(=O)CSc2nc3c(c(C(F)(F)F)n2)CCc2ccccc2-3)c1C#N	-3%	-10[1.84 µM]	-5%[46.1 µM]	22µM*	22µM*	?
CCn1c(=O)n(CCc2ccccc2)c(=O)c2c3c(sc21)CCCC3	-6%	0	?	-2%	-8%	-17%[38.3 µM]
O=C(c1cnn(C(=O)c2ccc(O)cc2)c1)c1ccccc1O	.	.	11%	?	.	1%
CCc1nnc(SCc2ccc(OC)c(Br)c2)n1N	0%	5	-8%[46.1 µM]	28µM*	-24%	-5%[38.3 µM]
COc1ccc(CCC(=O)N(c2nnc(-c3cccnc3)s2)C(C)C)cc1	.	.	20%	-2%	.	-1%
Cc1cc(C)c(S(=O)(=O)c2ccccc2)c(OC(=O)c2c(Cl)cccc2Cl)n1	-3%	4	-26%[46.1 µM]	-1%	-7%	3%[38.3 µM]
CCN(CC)c1ccc(C(=O)OCC(=O)Nc2cccc(S(=O)(=O)NC3=NCCCCC3)c2)cc1	-3%	.	-3%	?	28µM*	0%
CC1Cc2ccccc2N1C(=O)Cn1c(=O)oc2cc(S(=O)(=O)NC3CCCC3)ccc21 (stereo unspecified)	-3%	-5	-11%[46.1 µM]	8%	13µM*	-12%[38.3 µM]
Cc1ccc(S(=O)(=O)NCC(C)NS(=O)(=O)c2ccc(C)cc2)cc1 (stereo unspecified)	-13%	10	-11%[46.1 µM]	0.4µM*	-6%	-2%[38.3 µM]
O=c1[nH]c(/C(Cl)=C/c2cc(Cl)ccc2O)nc2cc(Cl)ccc12	-10%	.	-13%	7%	8.9µM*	4%
CC(C)Oc1ccc(/C(O)=C2/C(=O)C(=O)N(Cc3cccnc3)C2c2ccco2)cc1 (stereo unspecified)	-1%	?	5%[46.1 µM]	3%	-17%	?
CCNc1nc(NC(C)C)nc(N(n2cnnc2)S(=O)(=O)c2ccc(C)cc2)n1	-5%	.	-5%	2.2µM*	-7%	17%
Nc1nonc1C(=O)N/N=C/c1ccc(-c2cccc(C(=O)O)c2)o1	.	.	-14%	?	.	8%
COc1cc(C2c3c(oc4ccccc4c3=O)C(=O)N2CCN2CCOCC2)cc(OC)c1OC (stereo unspecified)	-1%	10	3%[46.1 µM]	8%	3%	17%[38.3 µM]
O=C(CNC(=S)N(Cc1ccccc1)Cc1ccccc1F)NCc1ccccc1	.	.	?	10µM*	.	9%
S=c1[nH]nc(-c2cccc(Cl)c2)n1Cc1ccccc1	-12%	.	-8%	?	18µM*	-5%
CC(C)C(=O)NC(=S)Nc1ccccn1	-6%	4	-11%[46.1 µM]	?	.	.
CCOC(=O)/C=C/C(=O)Nc1ccc(Oc2ccccc2)cc1	.	.	-8%	25µM*	.	15%
COc1ccc(NC(=O)CSc2ccccn2)cc1OC	-5%	2	-7%[46.1 µM]	-6%	-17%	0%[38.3 µM]
O=C(O)c1nc(N2CCOCC2)nc(N2CCOCC2)n1	-3%	11	6%[46.1 µM]	3%	-2%	0%
Cc1cc(F)ccc1NCc1ccccc1[N+](=O)[O-]	.	.	38%	0.63µM*	.	19%
